# PubChem BioAssay (NCI)
# Compounds without any hit were thinned out: in the full panel of roughly 83,000, 20% have a hit.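 Compound tested at a single concentration for 48 hours in 96-well plates; a percent growth value below 10 was scored as active.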 Calls of active or inactive are those of the source.
# Test system: NCI-H23 lung
# Test: NCI-60 one-dose screen, 48 h (100 = growth as untreated, 0 = no growth, -100 = all killed)
# Details: 10 µM unless noted
row,Compound,growth
1,O=C(COc1ccc(NC(=O)Nc2ccc(Cl)c(Cl)c2)cc1)N=Nc1c(O)[nH]c2ccccc12,-43.7% (active)
2,COc1ccc(-c2nnc3ccc(N/N=C/c4ccc(O)cc4)nn23)cc1,32.5% (inactive)
3,CCCSc1nc(NCCc2c[nH]c3ccccc23)c(C#N)c(-c2ccccc2)n1,89.4% (inactive)
4,CSc1ccc(C(=O)Nc2ccc3nnn(/C(C#N)=C/c4ccccn4)c3c2)cc1,-77.8% (active)
5,CC(=O)OC[C@@]1(C)C2CC[C@]3(C)C(CC=C4C5CC(C)(C)CC[C@]5(C(=O)Nc5cccc(C)c5)CC[C@]43C)[C@@]2(C)C[C@@H](OC(C)=O)[C@@H]1OC(C)=O (stereo partly drawn),45% (inactive)
6,CN(C)c1ccnc(CNCCSC2(c3ccccc3)c3ccccc3C=Cc3ccccc32)c1,-30.6% (active)
7,Cn1cc(-c2nnc(N)nc2-c2c[nH]c3ccc(F)cc23)c2cccnc21,53.7% (inactive)
8,Clc1cccc(-c2ccc(OCCCN3CCN(c4ccncc4)CC3)cc2)c1,19.1% (inactive)
9,Cc1ccccc1[C@H]1C(C(=O)c2ccc(Cl)cc2)C2(N[C@@H]1c1ccccc1)C(=O)Nc1ccc(Br)cc12 (stereo partly drawn),-3.76% (active)
10,CN(C)c1ccnc(CNCCSC2(c3ccc(C(F)(F)F)cc3)c3ccccc3C=Cc3ccccc32)c1,-39.1% (active)
11,O=C(c1ccc(OCCN2CCOCC2)cc1)C1[C@H](c2ccc(Cl)cc2)[C@@H](c2ccccc2)NC12C(=O)Nc1ccc(Cl)cc12 (stereo partly drawn),37.9% (inactive)
12,COc1cc(CNC(=O)/C=C/c2ccc3c(c2)OCO3)ccc1OCc1cn(-c2ccc([N+](=O)[O-])cc2)nn1,88.8% (inactive)
13,CC(=O)Nc1ccc(-c2nc3cc(-c4ccc(O)cc4)ccc3n2C)cc1,59.2% (inactive)
14,Clc1cccc(Cl)c1/C=C/c1cc(/C=C/c2ccc(Br)cc2)c2ccccc2n1,98.2% (inactive)
15,COc1cc(OC)cc(-c2cc3ccc(N(C)C)cc3c(=O)[nH]2)c1,44.1% (inactive)
16,CNC(=O)c1cc(Oc2ccc3nc(NC(=O)Nc4cccc(OC(F)(F)F)c4)sc3c2)ccn1,6.71% (active)
17,N#Cc1c(-c2ccc(Br)cc2)nc2n[nH]c(-c3ccc(Br)cc3)c2c1-c1ccc(F)cc1,92.6% (inactive)
18,CCN1CCN(Cc2ccc(C(=O)Nc3cccc(C#Cc4cccc5[nH]nc(N)c45)c3)cc2C(F)(F)F)CC1,-82.6% (active)
19,O=c1[nH]n(C(=S)N/N=C/c2ccccc2Cl)c(=O)c2ccccc12,-43.6% (active)

row,Compound,growth
1,CC1(C)CC[C@]2(C(=O)Nc3ccccc3)CC[C@]3(C)C(=CCC4[C@@]5(C)C[C@@H](O)[C@H](O)[C@@](C)(CO)C5CC[C@]43C)C2C1 (stereo partly drawn),75.9% (inactive)
2,Nc1nnc(-c2c[nH]c3ncc(Br)cc23)c(-c2c[nH]c3ccc(F)cc23)n1,33.3% (inactive)
3,COc1ccc(C(=O)/C=C/c2ccccc2Br)cc1S(N)(=O)=O,-21.4% (active)
4,CSc1ccccc1NC(=O)c1ccc2nn(/C(C#N)=C/c3ccccn3)nc2c1,-83.9% (active)
5,O=C(N=Nc1c(O)[nH]c2ccc(Cl)cc12)c1ccc2nc(-c3ccccc3)[nH]c2c1,29.9% (inactive)
6,CC(=O)Oc1ccccc1C(=O)[Se]C(=NC1CCCCC1)NC1CCCCC1,-79.9% (active)
7,CSc1ccc(NC(=O)c2ccc3nnn(/C(C#N)=C/c4ccccn4)c3c2)cc1,-95.9% (active)
8,COc1ccc(C(=O)/C=C/c2cccnc2)cc1S(N)(=O)=O,22.3% (inactive)
9,Cc1ccc([C@H]2C(C(=O)c3ccc(Cl)cc3)C3(N[C@@H]2c2ccccc2)C(=O)Nc2ccccc23)cc1 (stereo partly drawn),44.1% (inactive)
10,CN(C)CCCNC(=O)c1cc(NC(=O)c2cc(NC(=O)c3ccc(C#Cc4ccccc4)cc3)cn2C)cn1C,-42.7% (active)
11,COc1ccc(C(=O)/C=C/c2cccc3ccccc23)cc1S(N)(=O)=O,-20.5% (active)
12,COc1ccc(NC(=O)c2sc3nc(C(C)C)ccc3c2N)cc1,75.3% (inactive)
13,COc1ccc([C@H](C)Nc2nc(Cl)nc3ccccc23)cc1,23.2% (inactive)
14,COc1cc2oc(-c3cccc(NC(=O)[C@H](Cc4ccccc4)NC(=O)OC(C)(C)C)c3)cc(=O)c2c(OC)c1OC,39.1% (inactive)
15,Cc1ccc(C(=O)CSc2nc3ccc(F)cc3c(=O)n2-c2ccc(Cl)cc2)cc1,46% (inactive)
16,CC(C)Sc1nc(NCCc2c[nH]c3ccccc23)c(C#N)c(-c2ccc(F)cc2)n1,46.2% (inactive)
17,OCNc1ccc(-n2cnc3cc(-c4ccc(O)cc4)ccc32)cc1C(F)(F)F,27% (inactive)
18,Cc1cc2nc3c4ccccc4n(CCNCCN(C)C)c3nc2cc1C,31.2% (inactive)
19,COc1ccc2c(c1)C(=N/N=C(\C)c1ccc(OC)c(S(N)(=O)=O)c1)C(=O)N2,94.1% (inactive)
